Measured values as given in PubChem BioAssay AID602198 (NMMLSC, 2012).
Results with a measured potency or affinity are listed apart. Active and inactive are the calls of the source. How the calls were made is not given here.

Assay: V-ATPase regulators in yeast, concentration series – S. cerevisiae, pHLuorin, cherry pick 2, dose response (AID 602198)
Conditions: pHLuorin vacuolar pH fluorescence; series mostly up to 33.1 µM; response (V-ATPase modulation): at the top concentration

Response (V-ATPase modulation), inactive:
O=[N+]([O-])c1ccc2c(c1)-c1ccccc1C2=NO 104%, O=C(NC1CCCCC1)c1c(O)nc2sccn2c1=O -0.55%, O=C(c1ccc([N+](=O)[O-])o1)N1CCN(c2nc3c(Cl)cccc3s2)CC1 25.8%, O=C(O)c1ccc(/C=N/N2CCN(C3c4ccccc4-c4ccccc43)CC2)cc1 36.4%, O=C1Oc2ccccc2C(=O)/C1=C/c1ccccc1O 38.5%, COc1ccc2nc(N3CCN(C(=O)c4ccc([N+](=O)[O-])o4)CC3)sc2c1 16.6%, CC1=NOC(=O)/C1=C\c1ccccc1 29%, CC1(C)CC(=O)C(C(C2=C(O)CC(C)(C)CC2=O)c2cccs2)C(=O)C1 (centres undefined) 24%, Cc1ccc2oc(C(=O)N(C)Cc3ccc(C)o3)c(C)c2c1 11.7%
